Measured values taken from PubChem BioAssay.

Assay: A549 cell viability effects, profiling panel, calcein-AM fluorescence, 48 h, basal (AID 1162); also: test concentration not given here
Settings: higher = more signal

Compound | z-score
COCCOC(=O)N1C(=O)[C@@]2(c3ccccc31)[C@H](C(=O)N1CCN(c3ncccn3)CC1)[C@H]1C(=O)O[C@H](c3ccccc3)[C@H](c3ccccc3)N1[C@@H]2c1ccccc1OCCO | 1.14
Cc1ccc(C(C)CC(O)C2C=CC3C(=O)N(C)C(=O)C3N2Nc2ccccc2)o1 (stereo unspecified) | -0.428
CC1CC/C=C\[C@H]2OC34C=CCN(CCN5CCOCC5)C(=O)[C@H]3N(CCCO)C(=O)[C@@H]4C2C(=O)O1 (stereo partly specified) | -0.451
CCCNC(=O)[C@@]1(c2ccc([N+](=O)[O-])cc2)CC(=O)N(C(C)C)[C@@H]1c1ccc(CO)cc1 | 0.186
C=C(COC)/C(=C/C[C@H](OC(C)=O)c1ccccc1OCCO)c1cc(C(=O)OC)ccc1OC | -0.168
CC(C)C(=C=CC[C@H](O)c1ccccc1OCCO)C[C@H](O)COCc1ccccc1 | 0.827
CCCC[C@H]1OB(O)C[C@H]2C1=C(COc1ccccc1)C[C@H]1C(=O)C=CC(=O)[C@H]12 | 0.696
Cc1ccc(N2C(=O)c3ccccc3[C@](C)(C(=O)NCCCN(C)C)[C@@H]2c2ccc(CO)cc2)nc1 | 0.235
CCCCC(O)C1C=CC2C(=O)N(c3ccccc3)C(=O)C2N1Nc1ccc([N+](=O)[O-])cc1 (stereo unspecified) | 0.286
C=CCC(OC(C)=O)[C@@H]1[C@@H](N(Cc2ccc(-c3cccc(C(F)(F)F)c3)o2)C(=O)c2ccc(-c3ccccc3)cc2)c2cc(OCCCO)ccc2N1C(=O)c1ccc2ccccc2c1 (stereo partly specified) | 0.965
C=C(CCCC)/C(=C/C[C@H](OC(C)=O)c1cccc(OCCO)c1)c1cnc2ccccc2c1 | 0.955
OCCCC1=CC(c2ccc(CN3CCCC3)cc2)N(Cc2cccc(OC(F)(F)F)c2)CC1 (stereo unspecified) | -4.68
C=C(COC)C(=O)CC[C@H](OC(=O)c1cccnc1)c1ccc(OCCO)cc1 | 0.369
COc1ccc(C(O)C2C=CC3C(=O)N(c4ccccc4)C(=O)C3N2Nc2ccc(C#N)cc2)cc1OCc1ccccc1 (stereo unspecified) | 0.233
C=CCNC(=O)[C@H]1[C@@H]2C(=O)O[C@@H](c3ccccc3)[C@@H](c3ccccc3)N2[C@@H](c2ccc(OCCO)cc2)[C@]12C(=O)Nc1ccc(C#CC3(O)CCCCCC3)cc12 | 1.17
CC[C@@H]1C=C(C(=O)O)[C@H](c2ccc(OC)cc2)N1S(=O)(=O)c1ccc(C)cc1 | -0.0984
O=C1C2C=CC(C(O)C3CCCCC3)N(n3cnnc3)C2C(=O)N1Cc1ccccc1 (stereo unspecified) | -0.916
[N-]=[N+]=NCc1ccccc1[C@@H]1OC(c2ccc(OCCCO)cc2)=N[C@]1(Cc1ccccc1N=[N+]=[N-])C(=O)O | 0.143

Compound | z-score
COC(=O)c1cccc([C@H]2OC(=CC(=O)OC(C)C)C[C@@H](c3cccc(C(=O)OC)c3)O2)c1 | -0.921
CN(C)CCCNC(=O)[C@@]1(Cc2ccccc2I)c2ccccc2C(=O)N(C2CCCCC2)[C@H]1c1ccc(CO)cc1 | -4.29
O=C1NC(=O)C2C1C=CC(C(O)c1ccc(B(O)O)cc1)N2Nc1ccc(Cl)cc1Cl (stereo unspecified) | -0.591
COC(=O)[C@@]1(Cc2ccccc2)[C@H]2c3cc(C(=O)N(C)C)n(CCO)c3C[C@H]2CN1C(=O)c1ccccc1 | -1.33
C=C(CCCC)C(=O)CC[C@H](OC(=O)c1ccccc1-c1ccccc1C(=O)O)c1ccc(OCCO)cc1 | -0.107
O=C1OCCC=C[C@H]2OC34C=CCN(c5ccc6ccccc6c5)C(=O)[C@H]3N(CCO)C(=O)[C@@H]4C12 (stereo partly specified) | 0.327
COc1cc(CO)cc(I)c1O[C@H]1C=C(C(=O)NCCO)C[C@@H]2O[C@H]12 | -0.42
COCCOC(=O)N1C(=O)[C@@]2(c3cc(C#CCC(C(=O)OC)C(=O)OC)ccc31)[C@H](C(=O)Nc1nc3ccccc3s1)[C@H]1C(=O)O[C@H](c3ccccc3)[C@H](c3ccccc3)N1[C@@H]2c1ccc(OCCO)cc1 | 0.4
CC(C)C[C@H]1NC(=O)C([C@@H](C)OCc2ccccc2)NC(=O)[C@@]23C(=O)N[C@@H](Cc4ccccc4)C2[C@H](C)[C@@]2(C)O[C@H]2C3/C=C/C/C=C\CNC1=O (stereo partly specified) | -0.469
C=C(COC)/C(=C/C[C@@H](OC(C)=O)c1ccccc1OCCO)c1cnc2ccccc2c1 | 0.106
COc1ccc([Si](C)(C)[C@@H]2[C@@H](CC(=O)N3CCC[C@H]3CO)O[C@]3(C(=O)N(Cc4ccc(N5CCOC5=O)cc4)c4ccccc43)[C@H]2C)cc1 | -0.526
COC(=O)[C@@]1(Cc2ccccc2)[C@H]2c3cc(C(=O)N(C)C)n(CCSC(=N)N)c3C[C@H]2CN1C(=O)c1ccccc1 | -0.944
O=C1O[C@@H](c2ccccc2)[C@@H](c2ccccc2)N2[C@@H](c3ccc(OCCO)cc3)[C@]3(C(=O)Nc4ccc(C#CC5(O)CCCCCC5)cc43)[C@@H](C(=O)Nc3nc4ccccc4s3)[C@H]12 | 0.324
COCCCN1C(=O)[C@@]2(c3ccc([N+](=O)[O-])cc3)CC(=O)N(CC34CC5CC(CC(C5)C3)C4)[C@@H]2c2ccc(CO)cc21 | 0.555
O=C1C2C=CC(C(O)c3cccs3)N(Nc3ccc([N+](=O)[O-])cc3)C2C(=O)N1c1ccccc1 (stereo unspecified) | -0.792
C=C1C(=O)C=C2CN(C(=O)c3ccccc3)[C@@](Cc3ccc(OC)cc3)(C(=O)OC)[C@@H]12 | -1.92
CCOC(=O)C[C@H]1[C@H](OC(=O)c2cc3ccccc3oc2=O)[C@@H](NC(=O)CC(C)C)c2cc(OCCCO)ccc2N1C(=O)Cc1ccc(OC)cc1 | 0.746
CCOC(=O)C1=CC[C@@H](c2ccccc2)N(S(=O)(=O)c2ccc(C)cc2)[C@H]1c1ccccc1I | -0.855
